In PubChem BioAssay (EPA / NIEHS):
Activity calls are given as the source filed them. Rule for the calls: active = hit-call score of the fitted dose curve at least 0.9, where 1 is the maximum; inactive = score below 0.9.

Experiment: CCTE_Padilla_ZF_Score.Edema: CCTE's 144 Hour Post-fertilization zebrafish Assay Score for Edema Malformation, Padilla Lab (AID 2284406)
Description: CCTE_Padilla_ZF_Phenotype_Score is a whole embryo, multiplexed assay using zebrafish ova exposed for 144 hours post fertilization on a 96-well plate.CCTE_Padilla_ZF_Score.Edema is one of one assay component(s) measured or calculated from the CCTE_Padilla_ZF_Phenotype_Score assay. It is designed to make measurements of zebrafish development as detected with brightfield microscopy of developing zebrafish embryos.Data from the assay component CCTE_Padilla_ZF_Score.Edema was analyzed into 1 assay endpoints. This assay endpoint, CCTE_Padilla_ZF_Score.Edema, was analyzed in the positive analysis fitting direction relative to DMSO as the negative control and baseline of activity. Using a type of viability reporter, gain-of-signal activity can be used to understand changes in developmentals as they relate to the whole embryo. To generalize the intended target to other relatable targets, this assay endpoint is annotated to the zebrafish development intended target family, where the subfamily is embryonic edema.
Zebrafish husbandry: Wild type adult zebrafish (Danio rerio; undefined outbred stock obtained from Aquatic Research Organisms, Hampton, NH, 03842) were housed in an AAALAC-approved animal facility at 28C with a 14:10 h light: dark cycle (lights on at 08:30 h). Adult fish (2-3 females per male; density = 15-20 adults per tank) were kept in one of several 9-liter (L) flow-through colony tanks (Aquaneering Inc., San Diego, CA). All adults in a colony tank were placed in a 2 L (static) breeding tank (Aquatic Habitats, Apopka, FL) one hour prior to light onset. Typically, adults from two to three colony tanks were mated on the same day. Two hours after light onset the adults were returned to the colony tank. All embryos were gathered from each breeder tank, pooled, and placed in a 28C water bath for 2 h, followed by two washes with 0.06% bleach (v/v) in 10% Hanks' Balanced Salt Solution (13.7 mM NaCl 0.54 mM KCl, 25 uM Na2HPO4, 130 uM CaCl2 100 um MgSO4 and 420 um NaHCO3,), hereafter referred to as Hanks' solution, for 5 min in order to remove any residual bacteria or fungi. Immediately following washing, the embryos were examined, and healthy embryos were separated from dead or unfertilized eggs and moved into fresh Hanks'. Chemical exposures: Zebrafish embryos were exposed in 96-well plates. Between 6- and 8-hours post fertilization (hpf), healthy embryos (with chorions) were transferred, one embryo per well, into 96 well (0.5 mL) microtiter plates (Cell Culture-Treated, Flat-Bottom Microplate 96 well [Corning Costar, Kennebunk, ME; Cat 09-761-145]) filled with 200 uL of Hanks' solution. A random number generator was used to assign the order in which the rows of embryos were plated in 96 well plates each week. After plating, the embryos were dosed with 0.8 uL of the chemical dosing solution then immediately sealed with AlumaSeal II (Excel Scientific Inc, Victorville, CA) to prevent volatilization of the chemicals, and then placed in a leakproof secondary container. These containers were placed in an incubator maintained on a 14:10 h light: dark cycle at 26C for rearing. On 5 dpf, live larvae were gently moved out of the plate with test chemicals and into a new 96 well mesh plate (Millipore Corp., Bedford, MA) with just the Hanks' solution. Once within the mesh well plate, the animals were rinsed with 400 uL of fresh Hanks' three times, and then the plates were covered with a non-adhesive material (Microseal A, BioRad, Hercules, CA), plate lid added, and then plate sides wrapped in Parafilm (PM992, Bermis Company, Neenah, WI), and returned to the incubator. This rinse on 5 dpf was conducted to lessen the possible exposure of the human assessors to the chemicals during detailed examination of each larva at 6 dpf.Larval assessments: On 6 dpf between 8 and 10 AM, two individual assessors, blinded to the chemical treatments, independently examined each larva for mortality, hatching status, and malformations using an Olympus SZH10 stereo microscope. […]

Row | SMILES | outcome | AC50
1 | C=CC(=O)OCCC(F)(F)C(F)(F)C(F)(F)C(F)(F)C(F)(F)C(F)(F)C(F)(F)C(F)(F)F | inactive | –
2 | O=P(O)(O)CCC(F)(F)C(F)(F)C(F)(F)C(F)(F)C(F)(F)C(F)(F)C(F)(F)C(F)(F)F | – | 1.69 µM (active)
3 | OCC(F)(F)C(F)(F)C(F)(F)C(F)(F)C(F)(F)C(F)(F)C(F)(F)C(F)(F)C(F)(F)C(F)(F)C(F)(F)F | inactive | –
4 | CN(CCO)S(=O)(=O)C(F)(F)C(F)(F)C(F)(F)C(F)(F)C(F)(F)C(F)(F)C(F)(F)C(F)(F)F | inactive | –
5 | FC(F)(F)C1(F)C(F)(F)C(F)(F)C(F)(F)C(F)(C(F)(F)F)C1(F)F (centres undefined) | inactive | –
6 | O=C(O)CCC(F)(F)C(F)(F)C(F)(F)C(F)(F)C(F)(F)C(F)(F)F | inactive | –
7 | O=P(O)(O)CCC(F)(F)C(F)(F)C(F)(F)C(F)(F)C(F)(F)C(F)(F)F | – | 23.9 µM (active)
8 | O=C(F)C(F)(F)C(F)(F)C(F)(F)C(=O)F | inactive | –
9 | O=C1OC(=O)C(F)(F)C1(F)F | inactive | –
10 | C=CC(F)(F)C(F)(F)C(F)(F)C(F)(F)F | inactive | –
11 | FC(F)(F)C1(F)C(F)(F)C(F)(F)C(F)(F)C1(F)F | inactive | –
12 | O=C(O)CCC(F)(F)C(F)(F)C(F)(F)C(F)(F)C(F)(F)F | – | 10.7 µM (active)
13 | COC(=O)C(F)(F)C(F)(F)C(F)(F)C(F)(F)C(F)(F)F | inactive | –
14 | O=C(OC(=O)C(F)(F)C(F)(F)F)C(F)(F)C(F)(F)F | inactive | –
15 | FC1(F)C=CC(F)(F)C1(F)F | inactive | –
16 | NC(C(F)(F)F)C(F)(F)F | inactive | –
17 | O=C(O)C(F)(F)OC(F)(F)C(F)(F)OC(F)(F)C(F)(F)OC(F)(F)C(F)(F)C(F)(F)C(F)(F)F | – | 3.21 µM (active)
18 | FC(OC(F)(F)C(F)(F)C(F)(F)F)C(F)(F)F (centres undefined) | inactive | –
19 | O=CC(F)(F)C(F)(F)C(F)(F)C(F)F | inactive | –
20 | O=CC(F)(F)C(F)(F)C(F)(F)F | inactive | –
21 | FC(F)=C(F)C(F)(F)C(F)(F)C(F)(F)C(F)F | inactive | –
22 | FC(F)(F)N1C(F)(F)C(F)(F)OC(F)(F)C1(F)F | inactive | –
23 | FCOC(C(F)(F)F)C(F)(F)F | inactive | –
24 | O=C(CC(=O)C(F)(F)C(F)(F)C(F)(F)F)c1cccs1 | inactive | –
